Experimental data published in PMC4336329 (PLoS ONE, 2015).
The whole screen tested about 310,000 compounds, of which about 14,000 (4.5%) showed an effect of 50% or more. The effect is printed as a negative number. The sample as a whole holds a higher share of strong results than the screen did.

The compounds below were run against human ether-à-go-go-related gene (hERG) potassium channel (human, UniProt Q12809) (assay: primary screen, population patch clamp on CHO cells stably expressing hERG; higher = less effect of the substance).
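Further: peak tail current of the secondary pulse compared with the same well before compound.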

Sequence of human ether-à-go-go-related gene (hERG) potassium channel (Q12809 whole entry, looked up): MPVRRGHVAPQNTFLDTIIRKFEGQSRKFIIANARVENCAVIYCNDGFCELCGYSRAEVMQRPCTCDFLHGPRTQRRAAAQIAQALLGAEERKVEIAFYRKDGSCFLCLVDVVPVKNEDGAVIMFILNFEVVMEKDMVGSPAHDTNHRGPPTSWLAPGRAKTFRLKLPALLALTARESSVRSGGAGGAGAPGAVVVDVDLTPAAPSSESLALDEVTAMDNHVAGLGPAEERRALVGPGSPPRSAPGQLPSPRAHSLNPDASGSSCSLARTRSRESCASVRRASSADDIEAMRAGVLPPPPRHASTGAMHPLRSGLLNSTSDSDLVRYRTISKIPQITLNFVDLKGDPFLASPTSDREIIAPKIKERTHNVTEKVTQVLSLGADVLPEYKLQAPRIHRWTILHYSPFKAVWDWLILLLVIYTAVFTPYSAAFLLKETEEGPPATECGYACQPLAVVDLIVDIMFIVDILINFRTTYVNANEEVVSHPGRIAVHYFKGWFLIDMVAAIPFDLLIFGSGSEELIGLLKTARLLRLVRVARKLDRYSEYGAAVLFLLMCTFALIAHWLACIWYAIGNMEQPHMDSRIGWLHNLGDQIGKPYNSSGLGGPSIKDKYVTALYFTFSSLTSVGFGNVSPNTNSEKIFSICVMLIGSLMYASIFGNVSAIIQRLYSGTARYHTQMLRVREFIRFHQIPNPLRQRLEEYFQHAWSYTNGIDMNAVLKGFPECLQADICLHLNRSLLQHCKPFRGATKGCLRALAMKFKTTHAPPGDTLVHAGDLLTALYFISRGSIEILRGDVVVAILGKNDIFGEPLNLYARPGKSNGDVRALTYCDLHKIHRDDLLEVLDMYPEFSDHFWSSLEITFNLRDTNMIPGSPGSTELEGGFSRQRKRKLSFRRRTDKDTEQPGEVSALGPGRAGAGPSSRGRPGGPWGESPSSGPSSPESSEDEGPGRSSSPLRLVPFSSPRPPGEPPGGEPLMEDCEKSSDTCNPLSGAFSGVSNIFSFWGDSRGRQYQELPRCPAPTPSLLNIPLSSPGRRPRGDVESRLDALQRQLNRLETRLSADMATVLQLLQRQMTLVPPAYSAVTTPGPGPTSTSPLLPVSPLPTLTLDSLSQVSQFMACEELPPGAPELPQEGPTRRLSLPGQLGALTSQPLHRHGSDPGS

First: CCn1c(SCC(=O)N=Nc2c(O)[nH]c3ccccc23)nnc1-c1ccc(C(C)(C)C)cc1
Second: CC1Cc2ccccc2N1C(=O)CSc1nnc2c(n1)[nH]c1ccc(F)cc12 (stereo not shown)
The “hERG current change (%, negative = inhibition) at 10uM” value of the first is lower: -5.11% for the first, 12.6% for the second.

Going from `Cc1cc(O)cc(C)c1Cl` to `Cc1noc(C)c1COC(=O)c1cccnc1Cl`, the “hERG current change (%, negative = inhibition) at 10uM” value rises from -2.78% to 3.21%.

First: Cc1ccc(NC(=O)c2ccc(Cl)c(NC(=O)c3cccs3)c2)cc1
Second: O=C(Nc1cc(C(=O)N2CCN(c3ccccc3O)CC2)ccc1Cl)c1cccs1
The “hERG current change (%, negative = inhibition) at 10uM” value of the first is higher: -12.5% for the first, -60.1% for the second.

Going from `O=C(NCC(=O)N1CCN(c2ccccc2O)CC1)c1cccs1` to `O=C(NC(=S)Nc1ccccc1N1CCN(C(=O)c2ccccc2)CC1)c1cccs1`, the “hERG current change (%, negative = inhibition) at 10uM” value rises from 3.84% to 9.73%.

Going from `CC(=O)N1CCN(C(=O)c2ccc(Cl)c(NC(=O)c3cccs3)c2)CC1` to `CCOC(=O)N1CCN(C(=O)c2ccc(Cl)c(NC(=O)c3cccs3)c2)CC1`, the “hERG current change (%, negative = inhibition) at 10uM” value falls from -15.3% to -54.7%.

Compared with `COc1ccc(NC(=O)CN(C)C(=O)c2ccc(=O)[nH]c2)cc1`, `COc1ccc(C(=O)NC(=S)Nc2ccc3[nH]c(=O)[nH]c3c2)c(OC)c1` is lower in “hERG current change (%, negative = inhibition) at 10uM” value: 21.7% for the first, 5.35% for the second.

Compared with `COc1ccc(NC(=O)C2CC(=O)N(Cc3ccco3)C2)cc1Cl` (stereo not shown), `COc1ccccc1C1CCN(Cc2ccc(Cl)cc2Cl)CC1` is higher in “hERG current change (%, negative = inhibition) at 10uM” value: -4.14% for the first, 11.1% for the second.

Compared with `N/C(=N\O)c1ccccc1-n1cccc1`, `COc1ccccc1C(=O)N/C(N)=N/c1nc2ccccc2o1` is lower in “hERG current change (%, negative = inhibition) at 10uM” value: 25.7% for the first, 1.36% for the second.

First: COc1ccc(/C(N)=N/OC(=O)/C=C/c2ccccc2)cc1
Second: NC(=O)c1ccc(CN2CCC(Cc3ccccc3)CC2)cc1
The “hERG current change (%, negative = inhibition) at 10uM” value of the first is higher: -37.2% for the first, -57.1% for the second.

Compared with `CCCN1CCN(S(=O)(=O)c2cn(C)nc2C)CC1`, `CS(=O)(=O)N1CCN(c2nc3ccc(Cl)cc3s2)CC1` is lower in “hERG current change (%, negative = inhibition) at 10uM” value: 22% for the first, 5.72% for the second.

Going from `C=CCNC(=O)c1ccc(C2SCC(=O)N2Cc2ccccc2)cc1` (stereo not shown) to `C=CCNC(=O)c1ccc(CN2CCC(Cc3ccccc3)CC2)cc1`, the “hERG current change (%, negative = inhibition) at 10uM” value falls from 6.11% to -66.8%.

Going from `COCCNC(=O)c1ccc(CN2CCC(Cc3ccccc3)CC2)cc1` to `CC(C)NC(=O)c1ccc(CN2CCC(Cc3ccccc3)CC2)cc1`, the “hERG current change (%, negative = inhibition) at 10uM” value falls from -11.6% to -37.2%.

Compared with `Cc1ccc(S(=O)(=O)NCc2ccc(C(=O)NCCCN3CCC(Cc4ccccc4)CC3)cc2)cc1`, `Cc1ccc(S(=O)(=O)NCc2ccc(C(=O)NCCCN3CCN(C)CC3)cc2)cc1` is higher in “hERG current change (%, negative = inhibition) at 10uM” value: -80.6% for the first, 19.3% for the second.

Going from `O=C(NCc1ccccc1)c1ccc(CN2CCC(Cc3ccccc3)CC2)cc1` to `O=C(Nc1ccccc1)c1ccc(CN2CCC(Cc3ccccc3)CC2)cc1`, the “hERG current change (%, negative = inhibition) at 10uM” value rises from -70.3% to 14.7%.

Going from `CC(=O)Nc1ccc(S(=O)(=O)NCc2ccc(C(=O)NCCCN3CCC(C)CC3)cc2)cc1` to `O=C(NNC(=O)c1cc(Cl)ccc1O)c1ccc(NS(=O)(=O)c2cccs2)cc1`, the “hERG current change (%, negative = inhibition) at 10uM” value falls from 19.7% to -20.7%.

Going from `O=C(NCc1ccccc1)N1CCC(Cc2ccccc2)CC1` to `C=CCNC(=S)N1CCC(Cc2ccccc2)CC1`, the “hERG current change (%, negative = inhibition) at 10uM” value falls from 10.5% to -25.9%.

Compared with `CNC(=S)Nc1cc(S(=O)(=O)Nc2cc(Cl)ccc2Cl)ccc1N1CCCC1`, `O=S(=O)(c1ccc(Cl)cc1)N1CCCN(c2nc3ccc(Cl)cc3s2)CC1` is higher in “hERG current change (%, negative = inhibition) at 10uM” value: -12.4% for the first, 11.8% for the second.

Going from `CN1C(=O)c2cccc(NC(=O)CCc3ccccc3)c2C1=O` to `COc1ccccc1NC(=O)CC1C(=O)Nc2c1c(=O)n(C)c(=O)n2C` (stereo not shown), the “hERG current change (%, negative = inhibition) at 10uM” value rises from -19.6% to 4.88%.

First: O=C(CSc1nnc(COc2ccccc2)o1)c1ccccc1
Second: Cc1cc(=O)[nH]c(SCC(=O)Nc2nc(-c3ccccc3)c(-c3ccccc3)o2)n1
The “hERG current change (%, negative = inhibition) at 10uM” value of the first is lower: 1.95% for the first, 3.76% for the second.

Going from `CCC(C)(C)NC(=O)C(c1ccc(F)cc1)N(Cc1cccc(OC)c1)C(=O)c1cnccn1` (stereo not shown) to `Cc1ccc(NC(=O)c2nc(S(=O)(=O)Cc3ccccc3C)ncc2Cl)cc1C`, the “hERG current change (%, negative = inhibition) at 10uM” value falls from 9.72% to 2.81%.

First: COC(=O)C1=C(C)C(c2ccc(OC)cc2OC)NC(=O)N1 (stereo not shown)
Second: COc1ccc(NC(=O)C/C(C)=N/NC(=O)C(=O)NC2CCCCC2)c(OC)c1
The “hERG current change (%, negative = inhibition) at 10uM” value of the first is higher: 13.1% for the first, -8.46% for the second.

Compared with `Cc1ccc(N2C(=O)C3C4C=CC(CC4)C3C2=O)cc1Br` (stereo not shown), `O=C(CN1C(=O)C2C3C=CC(C4CC34)C2C1=O)Nc1cccc2ncccc12` (stereo not shown) is lower in “hERG current change (%, negative = inhibition) at 10uM” value: 15.4% for the first, 0.881% for the second.

Compared with `N#Cc1ncc(-c2ccc3c(c2)OCCOCCOCCOCCOCCO3)nc1C#N`, `N#Cc1ncc(-c2ccc3c(c2)OCCOCCOCCOCCO3)nc1C#N` is higher in “hERG current change (%, negative = inhibition) at 10uM” value: -75.3% for the first, -69% for the second.

Compared with `Cl.Nc1nc(-c2ccc3c(c2)OCCO3)cs1`, `N#CCC(=O)Nc1nc(-c2ccc3c(c2)OCCO3)cs1` is lower in “hERG current change (%, negative = inhibition) at 10uM” value: 19.4% for the first, 13.1% for the second.

First: c1cncc(-c2nc(-c3ccc4c(c3)OCCO4)cs2)c1
Second: c1ccn2cc(-c3ccc4c(c3)OCCO4)nc2c1
The “hERG current change (%, negative = inhibition) at 10uM” value of the first is lower: -4.72% for the first, 1.08% for the second.

Compared with `Cc1ccc2nc(-c3ccc4c(c3)OCCO4)cn2c1`, `N#Cc1cn(-c2ccccc2)nc1-c1ccc2c(c1)OCCO2` is higher in “hERG current change (%, negative = inhibition) at 10uM” value: -16% for the first, 11.8% for the second.

First: N#Cc1cncc(-c2ccc3c(c2)OCCOCCOCCOCCOCCO3)n1
Second: N#Cc1ccc(N2CCOCC2)nc1
The “hERG current change (%, negative = inhibition) at 10uM” value of the first is lower: -86.9% for the first, -0.729% for the second.

Compared with `CCOC(=O)c1ccc(-c2ccc3c(c2)CCC3)nc1C`, `CCOC(=O)C(C)On1c(-c2ccc(Cl)cc2)nc2ccc([N+](=O)[O-])cc21` (stereo not shown) is lower in “hERG current change (%, negative = inhibition) at 10uM” value: 12.6% for the first, -20.4% for the second.

First: CCCCNC(=O)N1CCCN(c2ccc(C#N)cn2)CC1
Second: N#Cc1ccc(N2CCCNCC2)nc1
The “hERG current change (%, negative = inhibition) at 10uM” value of the first is higher: -49.8% for the first, -88.5% for the second.

First: Cc1nn2c3ccccc3n(CC(=O)c3cccs3)c2nc1=O
Second: O=C(O)COn1c(-c2ccccc2)nc2ccc([N+](=O)[O-])cc21
The “hERG current change (%, negative = inhibition) at 10uM” value of the first is lower: 1.78% for the first, 11.3% for the second.

Compared with `Cc1ccc(Nc2c(-c3ccco3)nc3ccccn23)cc1`, `COc1ccccc1C1CCN(Cc2ccc(C)cc2)CC1` is lower in “hERG current change (%, negative = inhibition) at 10uM” value: 2.78% for the first, -90% for the second.

Compared with `COc1ccccc1C1CCN(Cc2c(C)[nH]c3ccccc23)CC1`, `COc1ccccc1C1CCN(Cc2ccccc2Cl)CC1` is higher in “hERG current change (%, negative = inhibition) at 10uM” value: -64.4% for the first, -3.3% for the second.

Compared with `Cc1[nH]c2ccccc2c1CN1CCN(c2ccccn2)CC1`, `Cc1[nH]c2ccccc2c1C(c1ccncc1)N1CCN(c2ccccn2)CC1` (stereo not shown) is higher in “hERG current change (%, negative = inhibition) at 10uM” value: -52.7% for the first, 8.61% for the second.

Compared with `COc1ccccc1C1CCN(Cc2cccc([N+](=O)[O-])c2)CC1`, `COc1ccccc1C1CCN(Cc2ccccc2)CC1` is higher in “hERG current change (%, negative = inhibition) at 10uM” value: -49.1% for the first, -34.5% for the second.

First: Cc1[nH]c2ccccc2c1CN1CCc2ccccc2C1
Second: COc1ccccc1C1CCN(Cc2cccc3ccccc23)CC1
The “hERG current change (%, negative = inhibition) at 10uM” value of the first is higher: -12.9% for the first, -13.9% for the second.

Compared with `COc1ccccc1C1CCN(Cc2ccc(Cl)c(Cl)c2)CC1`, `COc1ccccc1C1CCN(Cc2ccc3ccccc3c2)CC1` is lower in “hERG current change (%, negative = inhibition) at 10uM” value: 12.3% for the first, -75% for the second.

Compared with `COC(=O)CCc1nc2c(C#N)c(-c3ccc(Cl)cc3)ccn2n1`, `N#Cc1ccc(S(=O)(=O)N2CCCN(c3nc4ccc(Cl)cc4s3)CC2)cc1` is lower in “hERG current change (%, negative = inhibition) at 10uM” value: -2.07% for the first, -70.3% for the second.

Compared with `Cc1ccc(/C=N/NC(=O)c2cc(C)oc2C)cc1`, `CC(=O)Nc1ccc(/C=N/N2C(=O)NC(C)(c3ccc(OC(F)F)cc3)C2=O)cc1` (stereo not shown) is lower in “hERG current change (%, negative = inhibition) at 10uM” value: 4.58% for the first, -10.5% for the second.

Going from `COC(=O)c1cc(C(=O)OC)cc(N2C(=O)CC(NNC(=O)c3ccc(C)cc3)C2=O)c1` (stereo not shown) to `CCOC(=O)C(C)On1c(-c2ccccc2)nc2ccc([N+](=O)[O-])cc21` (stereo not shown), the “hERG current change (%, negative = inhibition) at 10uM” value falls from -11.5% to -51.3%.

First: COc1cc(NC(=O)C/C(C)=N/NC(=O)C(=O)NC2CCCCC2)c(OC)cc1Cl
Second: COc1cc(NC(=O)C/C(C)=N/NC(=O)C2CCCCC2)c(OC)cc1Cl
The “hERG current change (%, negative = inhibition) at 10uM” value of the first is lower: -91.2% for the first, 9.28% for the second.

Going from `CCOC(=O)CC1ON(C)C(=O)N1c1ccc([N+](=O)[O-])cc1` (stereo not shown) to `CCOC(=O)N1CCN(c2ccc(C(F)(F)F)cn2)CC1`, the “hERG current change (%, negative = inhibition) at 10uM” value rises from -6.46% to -4.3%.

Going from `C/C(=N/NC(=O)c1ccn(C)n1)c1ccncc1` to `CC(CC(=O)N1CCN(c2ccc(C(F)(F)F)cn2)CC1)n1ccnc1` (stereo not shown), the “hERG current change (%, negative = inhibition) at 10uM” value falls from 13.2% to -66.2%.

Compared with `O=S(=O)(c1ccc(C(F)(F)F)cc1)N1CCCN(c2ccc(C(F)(F)F)cn2)CC1`, `O=S(=O)(c1ccc(Cl)cc1)N1CCCN(c2ccc(C(F)(F)F)cn2)CC1` is lower in “hERG current change (%, negative = inhibition) at 10uM” value: 5.3% for the first, -23.3% for the second.

Going from `CC(=O)c1cccc(OCC(=O)N2CCN(c3ccc(C(F)(F)F)cn3)CC2)c1` to `N#Cc1ccc(OCC(=O)N2CCN(c3ccc(C(F)(F)F)cn3)CC2)cc1`, the “hERG current change (%, negative = inhibition) at 10uM” value falls from -16.3% to -54.7%.

First: Cc1ccccc1SCC(=O)N1CCN(c2ccc(C(F)(F)F)cn2)CC1
Second: O=C(O)COCC(=O)N1CCCN(c2ccc(C(F)(F)F)cn2)CC1
The “hERG current change (%, negative = inhibition) at 10uM” value of the first is lower: -38% for the first, 14.3% for the second.

In the case of `N#Cc1ccc(S(=O)(=O)N2CCCN(c3ccc(C(F)(F)F)cn3)CC2)cc1`, the “hERG current change (%, negative = inhibition) at 10uM” value is reported as -73.9%.
